Experimental findings from PubChem BioAssay (NCATS) are described below.

Where “and” joins values, the source holds several entries; their conditions need not be identical. Equal values may be shown once. A number with no mark means an inactive call. Records with an inconclusive call do not appear. Calls of active or inactive are those of the source. Unless noted, the call rests on the fitted dose curve; in most records, active means well fitted curve in the direction sought with a large enough effect; inconclusive means small, poorly fitted or top-dose-only effect, or another doubt; inactive means no such curve, though single readings can be large; an effect the other way counts as inactive or inconclusive. Where only a bound is given, the exact number is not on record here.

The nature of experiment [1]: Cell Viability - MRC5 (AID 434; calls by dose curve;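 further: potency means the concentration at half of the fitted maximal effect; cells exposed to compound for 40 hours at 37 °C; potency reflects cytotoxicity seen as loss of intracellular ATP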). The settings on record: MRC5 lung fibroblast viability, qHTS. The essentials: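 ATP luminescence read-out (CellTiter-Glo, 20 min RT) after 40 hr, 37 °C compound exposure of 1500 MRC5 cells/well. Data normalized to DMSO (basal) and 100 uM tamoxifen (100% inhibition); AC50 from standard Hill equation.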
In general terms: Quantitative high-throughput screening tests each substance at several concentrations.

Experiment [2] in a line: Cell Viability - HUV-EC-C (AID 542).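 Further: cells exposed to compound for 40 hours; nearly all actives have a fitted effect of over 35% in size.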 Further: potency means the concentration at half of the fitted maximal effect. The settings on record: HUV-EC-C endothelial cell viability, qHTS; series mostly up to 92.2 µM. The essentials: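 Cells were seeded at 1000 per well and incubated 5 hr at 37 °C before compound addition. After 40 hr at 37 °C, CellTiter-Glo reagent was added for 20 min and luminescence read. AC50 values came from Hill-equation modelling.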

The nature of experiment [3]: Cellular Toxicity (caspase-3) HepG2 (AID 654).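 Further: cells exposed to compound for 16 hours before reading; 0% = DMSO alone and 100% = caspase signal from 100 µM tamoxifen.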 Particulars: HepG2 caspase-3 activation, luminescence; series mostly up to 92.2 µM. A digest of the protocol:
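Caspase 3/7 activation in HepG2 is measured as rising luminescence after a 16 hr treatment at 37 °C. Values are scaled between DMSO basal and 100 uM tamoxifen, and AC50 is fitted with the Hill equation.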

Experiment [4] is described as follows: Cellular Toxicity (caspase-3) HUV-EC-C (AID 656). The settings on record: HUV-EC-C cells, caspase-3 activation (apoptosis); series mostly up to 92.2 µM. The essentials: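 Read-out: luminescence proportional to caspase 3/7 activity, measured 20 min after adding Caspase-Glo 3/7 reagent. Cells (HUV-EC-C) had received compound for 16 hr at 37°C. Increases relative to DMSO and 100 uM tamoxifen gave concentration-response AC50 values.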

The nature of experiment [5]: Cellular Toxicity (caspase-3) MRC-5 (AID 659). The settings on record: MRC-5 cells, luminescence, normalized: DMSO 0%, 10 µM staurosporine 100%; series mostly up to 91.7 µM. A digest of the protocol: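 MRC-5 fibroblasts, 1500/well; 16 h cpd, 37 °C; Caspase-Glo 3/7, 1 h RT; lumi read. Norm: DMSO = 0%, 10 uM staurosporine = 100%. Hill-fit AC50 from qHTS conc-response.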

Experiment [6] can be described thus: Cellular Toxicity (caspase-3) SK-N-SH (AID 661). The settings on record: SK-N-SH caspase-3 activation, qHTS, DMSO as zero, staurosporine as full; series mostly up to 91.7 µM. The essentials:
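Cells were seeded and incubated 5 hr at 37 °C, dosed with compound over a concentration range for 16 hr, then given Caspase-Glo 3/7 reagent for 1 hr at room temperature before luminescence reading.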

Experiment [7] can be described thus: Cellular Toxicity (caspase-3) N2a (AID 665).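 Further: compound exposure lasted 16 h at 37 °C before readout.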 The settings on record: N2a cells, luminescence, normalized: DMSO 0%, 10 µM staurosporine 100%; series mostly up to 92.2 µM. The essentials:
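Caspase-3/7 activation, measured as increased luminescence from aminoluciferin release, is quantified in mouse N2a cells exposed to compounds for 16 h. Values are normalized to DMSO and 10 uM staurosporine, with AC50 derived by Hill modelling.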

Experiment [8] is described as follows: Cellular Toxicity (caspase-3) NIH 3T3 (AID 666).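 Further: caspase signal read after 16 h compound exposure; 0% = DMSO basal and 100% = 100 µM tamoxifen stimulation.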 Particulars: NIH 3T3 caspase-3 activation, apoptosis/toxicity, 0% DMSO, 100% is 100 µM tamoxifen; series mostly up to 92.2 µM. The essentials: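 Cells were plated at 1000 per well and incubated 5 hr at 37°C, then compound was added for 16 hr. Caspase-Glo 3/7 reagent followed for 20 min at room temperature before luminescence was read.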

A short description of experiment [9]: Cellular Toxicity (caspase-3) Renal Proximal Tubule (AID 667).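 Further: cells exposed to compound for 16 hours at 37 °C before detection.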 The settings on record: renal proximal tubule cells, primary cells freshly taken from rat; Potency: caspase-3 activation; series mostly up to 91.7 µM. A digest of the protocol: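 In qHTS format, rat primary proximal tubule cells seeded at 1000 per well are exposed to compounds for 16 hours at 37 °C. An increase in Caspase-Glo 3/7 luminescence indicates caspase activation.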

A short description of experiment [10]: MultiTox-Fluor Cytotoxicity Assay - LYMP1-001 - Dead Cells (AID 946). Further: potency means the concentration at half of the fitted maximal effect. Particulars: LYMP1-001 lymphoblastoid cells, dead-cell protease fluorescence; series mostly up to 92.2 µM. The essentials: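 LYMP1-001 lymphoblastoid cells (2500/well) treated 16 h at 37 C. Dead-cell protease cleavage of bis-AAF-R110 read at Ex/Em 485/520. Normalized to DMSO and 15 uM tetraoctylammonium bromide; AC50 from Hill fits.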

Experiment [11] can be described thus: MultiTox-Fluor Cytotoxicity Assay - LYMP1-003 - Dead Cells (AID 961). Further: nearly all actives have a fitted effect of over 70% in size. Further: potency means the concentration at half of the fitted maximal effect. Particulars: LYMP1-003 lymphoblastoid cells, dead-cell protease fluorescence; series mostly up to 92.2 µM. The essentials:
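LYMP1-003 human lymphoblastoid cells (2500/well) exposed to compound 16 h at 37 C in complete medium; dead-cell protease read with bis-AAF-R110 fluorescence (Ex/Em 485/520) after 60 min at room temperature. Normalized to DMSO and 15 uM tetraoctylammonium bromide; AC50 from Hill fit.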

Experiment [12] is described as follows: MultiTox-Fluor Cytotoxicity Assay - LYMP1-003 - Live Cells (AID 962).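 Further: 0% = DMSO only and full loss = 92 µM tetraoctylammonium bromide; cytotoxic hits lower the live-cell protease signal.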 The settings on record: LYMP1-003 lymphoblastoid cells, MultiTox-Fluor live-cell protease fluorescence; series mostly up to 92.2 µM. The essentials: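 Acute cytotoxicity is scored as a drop in live-cell protease activity in human lymphoblastoid LYMP1-003 cells after 16 hr compound exposure at 37 C. AC50 values come from Hill-equation modelling of concentration-response data.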

A short description of experiment [13]: Cell Viability - LYMP1-003 - Assay at 24 hr (AID 963).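 Further: plate controls were DMSO only for no effect and tetraoctylammonium bromide positive control for full effect.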 Particulars: LYMP1-003 lymphoblastoid cell viability; series mostly up to 92.2 µM. A digest of the protocol:
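Cytotoxicity is scored as a concentration-dependent fall in ATP-linked luciferase signal in human lymphoblastoid LYMP1-003 cells treated 24 hr at 37 C in complete culture medium.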

The nature of experiment [14]: Cell Viability - LYMP1-002 - Assay at 24 hr (AID 993). Further: on the % scale 0 is the no-effect control and ±100 the full control effect. Particulars: LYMP1-002 lymphoblastoid cells viability; series mostly up to 92.2 µM. A digest of the protocol: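 Acute toxicity is measured as concentration-dependent loss of cellular ATP in a human lymphoblastoid line (Coriell LYMP1-002) after 24 h treatment in complete medium. ATP is quantified by luciferase luminescence and AC50 derived by Hill modelling.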

The nature of experiment [15]: qHTS Assay for Identification of Small Molecule Inducers of Hypoxia Response (AID 2120; active means well fitted curve in the direction sought with a large enough effect in the signal ratio, with a control signal flat, not every such curve was filed as active; the % refers to the signal ratio; further: 0% is about no effect). The settings on record: hypoxia response reporter cells, beta-lactamase ratio readout; series mostly up to 104 µM. A digest of the protocol:
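Cell-based qHTS for reporter induction: hypoxia response element controlled beta-lactamase in ME-180 cells. Compounds incubated 17 h at 37 degrees C; activity from blue/green (460/530 nm) ratio, inducers ranked by AC50.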

For experiment [16], the target named is Peroxisome proliferator-activated receptor alpha (Homo sapiens) (UniProt Q07869). The experiment is described as follows: qHTS assay for small molecule agonists of the peroxisome proliferator-activated receptor alpha (PPARalpha) signaling pathway (AID 651778). Further: % of control where 0% means no effect. Particulars: PathHunter PPARalpha complementation, chemiluminescence, 6 h; max response: stronger effect = higher value. The essentials:
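Enzyme-fragment complementation assay in which ligand-bound PPARalpha translocates and forms an active enzyme that generates chemiluminescence. Cells were plated overnight, exposed to compound for 6 hr at 37 C, and then given detection reagent for 60 min at room temperature.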

Experiment [17] is described as follows: qHTS assay for small molecule agonists of the antioxidant response element (ARE) signaling pathway measured by Nrf2-dependant transcriptional activity - cell viability counter screen (AID 720653; active means well fitted curve in the direction sought with a large enough effect in the repeat runs; an effect the other way counts as inactive or inconclusive; further: on the % scale 0 is the no-effect control and ±100 the full control effect). The settings on record: ARE-bla HepG2 viability, CellTiter-Glo ATP luminescence, 16 h; max response: stronger effect = lower value. A digest of the protocol: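 ARE-bla HepG2 cells treated with compounds for 16 h at 37C; this counter screen measures viability as intracellular ATP by CellTiter-Glo luminescence after 30 min at room temperature.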

Experiment [18] in a line: qHTS assay for cell viability of HEK293 cells (AID 743288). Further: on the % scale 0 is the no-effect control and ±100 the full control effect; nearly all actives have a fitted effect of over 50% in size. The settings on record: ATP luminescence (CellTiter-Glo), 18 h; max response: stronger effect = lower value. The essentials: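 Quantitative high-throughput screen: compounds were pinned onto parental HEK293 cells (2,000 per well) after a minimum 5 h settling at 37 C, incubated 18 h at 37 C, and intracellular ATP measured by luciferase luminescence.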

A short description of experiment [19]: qHTS assay for cell viability of the p53RE-bla HCT-116 cell line (AID 743292). Further: on the % scale 0 is the no-effect control and ±100 the full control effect; nearly all actives have a fitted effect of over 55% in size. Particulars: p53RE-bla HCT-116 viability, ATP luminescence, 16 h; series mostly up to 95 µM. The essentials: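 HCT-116 p53RE-bla cells seeded 4,000/well; 5 h at 37 C; compound (DMSO) added; 16 h at 37 C; CellTiter-Glo added, 30 min RT; luminescence read.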
Experiment [20] can be described thus: Cellular Toxicity (caspase-3) Hek293 (AID 664).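 Further: cells exposed to compound for 16 h at 37 °C before readout.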 Particulars: HEK293 caspase-3 activation, DMSO = 0%, 100 µM tamoxifen = 100%; at 92.2 µM (top of the series). A digest of the protocol: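 qHTS, HEK293 (human embryonic kidney), 16 h cpd exposure in complete medium. Caspase-3/7 activation = luminescence increase; normalized to DMSO/100 uM tamoxifen; Hill-fit AC50.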

Sequence of Peroxisome proliferator-activated receptor alpha (Homo sapiens) (Q07869 whole entry, looked up, the tested form may be a part): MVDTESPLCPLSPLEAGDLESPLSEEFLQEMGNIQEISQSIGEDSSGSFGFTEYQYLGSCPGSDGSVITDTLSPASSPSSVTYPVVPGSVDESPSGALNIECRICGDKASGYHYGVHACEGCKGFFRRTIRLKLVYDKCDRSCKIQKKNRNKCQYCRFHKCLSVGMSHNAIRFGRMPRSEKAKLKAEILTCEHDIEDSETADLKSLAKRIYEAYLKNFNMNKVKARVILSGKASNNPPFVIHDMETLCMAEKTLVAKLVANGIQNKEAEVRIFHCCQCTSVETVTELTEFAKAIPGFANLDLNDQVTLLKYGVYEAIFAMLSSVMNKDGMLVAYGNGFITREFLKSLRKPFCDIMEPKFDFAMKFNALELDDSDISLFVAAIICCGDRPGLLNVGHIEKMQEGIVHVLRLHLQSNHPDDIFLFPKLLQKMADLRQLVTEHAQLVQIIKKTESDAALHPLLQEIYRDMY

Turning to `CCCCCCCC/C=C\CCCCCCCC(=O)N(CCO)CCO`, the values for the Potency in experiment [1] and in [2] were more than 92 µM and 39.8 µM (active), respectively. Besides, the Potency result in experiment [3], in experiment [4], in experiment [9], in experiment [10], in experiment [11] and in experiment [12] was “inactive” throughout. In addition, the Potency result in [13], in experiment [14], in [15] and in experiment [19] was “inactive” in each case. The compound was classed as inactive in experiment [5], in experiment [6], in experiment [7] and in experiment [8]. Moreover, the max response in [16] was 28.4%; in experiment [17], -24.9%; in experiment [18] it was -16%.
With `Nc1ccc(N)c(Cl)c1`, the Potency in experiment [1] was more than 92 µM. The Potency entry in experiment [2], in experiment [3], in [4], in experiment [9], in experiment [10] and in experiment [11] was “inactive” throughout. For the same compound, the Potency result in experiment [14], in [15] and in [19] was “inactive” each time. Moreover, the compound was called inactive in experiment [5], in experiment [6], in [7] and in experiment [8]. For the same compound, the caspase-3 activation in experiment [20] was 4.53%. Further, the max response in experiment [16] was 0.817%; in experiment [17], 24%; in [18] it was -4.85%.
For the compound `c1ccc2ncccc2c1`, the Potency in [1] was more than 92 µM. For the same compound, the Potency entry in experiment [2], in [3], in [4], in experiment [9], in [10] and in experiment [11] was “inactive” throughout. In addition, the Potency result in [12], in experiment [13], in experiment [14], in experiment [15] and in [19] was “inactive” in each case. Moreover, the result in experiment [5], in experiment [6], in experiment [7] and in [8] was inactive. Moreover, the caspase-3 activation in experiment [20] is -0.104%. The max response in experiment [16] was -2.05%; in experiment [17], 0.928%; in experiment [18], -7.69%.
`CN(C)c1ccc(Cc2ccc(N(C)C)cc2)cc1`: in experiment [1], the Potency is more than 92 µM. In addition, the Potency result in experiment [2], in experiment [3], in experiment [4], in experiment [9], in experiment [10] and in experiment [11] was “inactive” throughout. For the same compound, the Potency entry in experiment [12], in experiment [13], in experiment [14], in experiment [15] and in experiment [19] was “inactive” in each case. Also, the outcome in experiment [5], in [6], in experiment [7] and in experiment [8] was inactive. Also, in experiment [20], the caspase-3 activation is 2.63%. The max response in experiment [16] is 1.98% and -1.9%; in experiment [17] it was -17.1% and 8.5%; in [18], -15.2% and -24.3%.
For the compound `COc1ccc([N+](=O)[O-])cc1N`, the Potency in experiment [1] was more than 92 µM. Moreover, the Potency entry in [2], in experiment [3], in experiment [4], in experiment [9], in experiment [10] and in experiment [11] was “inactive” in each case. Moreover, the Potency result in experiment [12], in experiment [13], in experiment [14], in [15] and in experiment [19] was “inactive” throughout. Also, the call in [5], in experiment [6], in experiment [7] and in experiment [8] was inactive. For the same compound, in experiment [20], the caspase-3 activation was -2.76%. Moreover, the max response in experiment [16] is -6.59% and -0.402%; in experiment [17], -6.61% and -1.85%; in experiment [18], -2.82% and -3.03%.
On to `O=[N+]([O-])c1cc(Cl)c(Cl)c(Cl)c1Cl`, for which the Potency was more than 92 µM in experiment [1], 25.1 µM (active) in experiment [10] and 50.1 µM (active) in experiment [11]. For the same compound, the Potency entry in experiment [2], in [3], in [4], in [9], in experiment [12] and in experiment [13] was “inactive” each time. Moreover, the Potency entry in [14], in experiment [15] and in experiment [19] was “inactive” throughout. For the same compound, the compound was classed as inactive in experiment [5], in [6] and in experiment [7]. The caspase-3 activation in experiment [20] is 2.6%. Besides, the max response in [16] was -1.46%; in experiment [17], -4.59%; in experiment [18], -2.48%.
